From paper PMC4552634, “A New Set of Chemical Starting Points with Plasmodium falciparum Transmission-Blocking Potential for Antimalarial Drug Discovery” (PLoS ONE, 2015)
In all, about 13,000 compounds went through this assay and about 3,200 (25%) showed an effect of 50% or more. This is one part of the list.

System: P. falciparum stage V gametocytes
Set-up: BacTiter-Glo ATP luminescence viability of purified stage V gametocytes in 384-well plates, per cent inhibition versus DMSO
Settings: 48 h, 5 µM; inhibitor

SMILES | % Inhibition [%]
OC(CNCc1ccccc1OCc1ccccc1)c1cccc(C(F)(F)F)c1 (stereo not drawn) [TCMDC-140299] | 10.62
OC(COCc1ccc(-c2ccccc2)cc1)CN1CCCCC1 (stereo not drawn) [TCMDC-132069] | -30.91
N#Cc1cc(C(=O)c2cc(Cl)ccc2O)cn(-c2cccc(C(F)(F)F)c2)c1=O [TCMDC-124543] | 16.34
COc1ccc(O)c(C(=O)c2cc(C(=O)NCCc3ccccc3)c(=O)n(CCc3ccccc3)c2)c1 [TCMDC-125435] | -12.88
COc1ccc(-c2ccc(NC(=O)c3ccc(C#N)cc3)cc2)cc1CNC(C)C [TCMDC-132518] | 25.16
COc1ccc(CCN(C)CCCCNC(=O)c2ccc(NC(=O)c3ccc(Cl)cc3)cc2)c(OC)c1 [TCMDC-138506] | 49.32
NC(N)=NN=CC(=O)Nc1ccc(Cl)c(C(F)(F)F)c1 [TCMDC-137561] | 9.011
CCOC(=O)c1ccc(-c2c(C(F)(F)F)noc2-c2cc(CC)c(OC)cc2O)o1 [TCMDC-124150] | 2.818
COc1ccc(Br)cc1/C=C/C(=O)Nc1ccc2c(c1)CCCN(C)C2 [TCMDC-133717] | 27.94
Cc1ccccc1C1CCN(c2ccc(C(=O)Nc3ccccc3)cn2)CC1 [TCMDC-134584] | 3.597
O=C(NCCN1CCCCC1)c1cc2cc(-c3ccccc3)ccc2n1S(=O)(=O)c1ccccc1 [TCMDC-139102] | 37.88
Fc1ccc2[nH]c(-c3ccc(-c4ccc(CN5CCC(CCN6CCCCC6)CC5)cc4)cc3)nc2c1 [TCMDC-133924] | 105.4
CN1CCN(C(C(=O)NCc2cc(Cl)cc(Cl)c2)c2ccc(Nc3cccc(C(F)(F)F)c3)cc2)CC1 (stereo not drawn) [TCMDC-134698] | -89.62
CCCC(C)Nc1nc(C)cc(N[C@@H](CC(C)C)C(=O)NCCOc2ccccc2)n1 (stereo partly drawn) [TCMDC-134898] | -16.46
CCOC(=O)N/N=C/[C@H](CCc1ccccc1)NC(=O)[C@H](CC(C)C)NC(=O)c1cc2cccc(OC)c2o1 [TCMDC-135928] | 10.67
CO/C(=C\C=C\c1cc2cc(Cl)c(Cl)cc2[nH]1)C(=O)N[C@H]1CN2CCC1CC2 [TCMDC-139095] | -57.18
N=C1SC(=Cc2cn[nH]c2-c2ccc(F)cc2)C(=O)N1c1nccs1 [TCMDC-123515] | 2.084
CN(C)CCOc1ccc(-c2cc(-c3ccc(Cl)c(O)c3)c(-c3ccnc(N)n3)o2)cc1 [TCMDC-141332] | 28.72
CCOC(=O)c1ccc(NC(=O)N(Cc2ccc(-c3ccc(CN4CCNCC4)cc3)cc2)Cc2cccnc2)cc1 [TCMDC-139650] | 18.76
CCOc1ccc(-c2nonc2NC(=O)c2ccccc2F)cc1OCC [TCMDC-125206] | 57.11
CCOc1ncccc1CN1CCC(N2CCc3cc(NC(=O)c4ccco4)ccc32)C1 (stereo not drawn) [TCMDC-135074] | -21.9
COc1ccc2nc(N3CCNCC3)nc(NCCCc3ccccc3)c2c1 [TCMDC-138367] | 61.05
CN(Cc1c(Cl)cnn1C)S(=O)(=O)c1ccc2ccccc2c1 [TCMDC-124903] | 3.551
Cc1cccc2nc(-c3ccc(-c4ccc(NC(=O)Nc5cccc(C#N)c5)cc4)s3)[nH]c12 [TCMDC-133189] | 17.89

SMILES | % Inhibition [%]
CCCN(CC)CCOC(=O)c1ccccc1 [TCMDC-131376] | 17.72
CCCCCCn1c(Sc2ccc(C#N)c([N+](=O)[O-])c2)nnc1-c1cccs1 [TCMDC-135586] | 11.04
N#Cc1ccc(CNCCCCCCCNCc2ccc(-c3ccccc3)cc2)cc1 [TCMDC-140407] | 71.46
N#Cc1cccc(CN2CCCN(Cc3ccc(C(=O)Nc4ccc(Cl)cc4)cc3)CC2)c1 [TCMDC-136403] | 58.71
CC(C)(CN)c1nc(-c2ccc(Cl)c(O)c2)c(-c2ccnc(N)n2)[nH]1 [TCMDC-141019] | -19.39
NC1CCN(c2nc(NCCc3ccc(O)cc3)nc(NCc3ccccc3-c3ccc(C(F)(F)F)cc3)n2)CC1 [TCMDC-133442] | 32.82
CCNc1cc(C(=O)N[C@@H](Cc2ccccc2)[C@H](O)CNCCCc2ccc(OC)cc2)cc(N2CCCC2=O)c1 [TCMDC-141685] | 6.049
CN1CCC(C(=O)N(Cc2ccc(-c3ccc(CNCCc4ccc(S(C)(=O)=O)cc4)cn3)cc2)Cc2ccc3c(c2)OCO3)CC1 [TCMDC-141505] | 98.95
Cc1cc(N[C@@H](CC(C)C)C(=O)NCc2cccc(F)c2)nc(NCC2CCCCC2)n1 [TCMDC-134916] | -56.42
CN(C)S(=O)(=O)n1ncc2c3c(N)nc(N)nc3ccc21 [TCMDC-131933] | 29.56
CCOC(=O)N[C@@H]1CN[C@@H](C#Cc2cc3c(Nc4ccc(OCc5cccc(F)c5)c(Cl)c4)ncnc3s2)C1 [TCMDC-135402] | -37.93
CC[C@H]1CN2CC[C@@H]1C[C@H]2[C@H](O)c1cc(N2CCOCC2)nc2ccc(OC)cc12 [TCMDC-141416] | -92.7
Cc1cc(C)c2oc(-c3cccc(NC(=O)c4ccc([N+](=O)[O-])o4)c3C)nc2c1 [TCMDC-123704] | 43.1
CCc1nc2nc(C)cc(Nc3ccc4c(c3)OCCO4)n2n1 [TCMDC-125299] | -0.3909
Oc1ccc(CCNc2nc(NCc3ccc4cc(Cl)ccc4c3)nc(N3CCNCC3)n2)cc1 [TCMDC-133782] | -8.892
CC1=C(C(=O)Nc2ccccc2)C(c2ccc([N+](=O)[O-])cc2)n2ncc(C(=O)Nc3ccccc3)c2N1 (stereo not drawn) [TCMDC-125283] | 50.23
COc1ccc(-c2cnc(NCc3ccccc3)nc2)cc1CNC1CCN(C)CC1 [TCMDC-134121] | 34.84
COc1ccc2nccc([C@@H](O)CN3CCC(NCc4ccc5c(c4)NC(=O)C(C)S5)CC3)c2c1 (stereo partly drawn) [TCMDC-141222] | 79.58
Nc1ncc(-c2ccsc2)c2ccc(-c3ccc4cn[nH]c4c3)cc12 [TCMDC-135299] | 100.9
COc1ccc(CNC(=O)c2cnc3c(O)cccc3c2Nc2cccc(NC(=O)c3ccc(Cl)c([N+](=O)[O-])c3)c2)cc1.O=C(O)C(F)(F)F [TCMDC-139609] | 35.62
Cc1ccc(NC(=O)c2ccc(NCCCN3CC(C)CC(C)C3)c([N+](=O)[O-])c2)cc1F (stereo not drawn) [TCMDC-125684] | -7.765
COC(=O)c1noc(C)c1I [TCMDC-131678] | -0.6747
COc1ccc2nccc([C@@H](O)CN3CCC(NCc4cc5ccccc5[nH]c4=O)CC3)c2c1 [TCMDC-140759] | 15.99
Cc1c(Cl)cccc1S(=O)(=O)Nc1ccc(CCN2CCC(N)CC2)cc1 [TCMDC-134083] | 99.61
